In all, about 5,500 compounds went through this assay and about 2,000 (36%) were called active. Roughly 18% stayed inconclusive and do not appear here. No stated cut-off is given here; in the data, active means normalized growth mostly below about 0.91 (no sharp cut-off); inconclusive means no clear call, values can overlap the other calls; inactive means mostly above about 0.92. Some of the results follow.
Assay: chemical genetic growth profiling, strain panel (AID 1159580);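 further: tested at 20 µM; growth read once vehicle control cultures reached saturation at 30 °C; 1 = growth at the plate median or of vehicle wells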
Settings: growth OD

Measured: normalized growth

O=C(/C=C(\O)c1ccccc1)c1ccccc1O
inactive: S. cerevisiae deletion strains, locus YKL068W, stronger effect = lower value 0.969 | S. cerevisiae deletion strains, locus YKL085W, strain MDH1 (second series), stronger effect = lower value 0.963 | S. cerevisiae deletion strains, locus YKL085W, strain MDH1, stronger effect = lower value 0.963 | S. cerevisiae deletion strains, locus YLR102C, strain apc9, stronger effect = lower value 0.997 | S. cerevisiae deletion strains, locus YLR342W, strain FKS1 (second series), stronger effect = lower value 0.849 | S. cerevisiae deletion strains, locus YLR384C, strain iki3, stronger effect = lower value 0.92 | S. cerevisiae deletion strains, locus YMR078C, strain ctf18, stronger effect = lower value 0.948 | S. cerevisiae deletion strains, locus YMR125W, strain sto1, stronger effect = lower value 0.991 | S. cerevisiae deletion strains, locus YNL067W, strain RPL9B, stronger effect = lower value 0.929 | S. cerevisiae deletion strains, locus YNL128W, strain TEP1, stronger effect = lower value 0.855 | S. cerevisiae deletion strains, locus YNL248C, strain rpa49, stronger effect = lower value 0.91 | S. cerevisiae deletion strains, locus YNL250W, strain rad50, stronger effect = lower value 0.97 | S. cerevisiae deletion strains, locus YNL271C, strain bni1, stronger effect = lower value 0.951 | S. cerevisiae deletion strains, locus YNL298W, strain CLA4, stronger effect = lower value 0.926 | S. cerevisiae deletion strains, locus YNL307C, strain MCK1, stronger effect = lower value 0.928 | S. cerevisiae deletion strains, locus YOL012C, strain htz1 0.3 | S. cerevisiae deletion strains, locus YOR061W, strain CKA2, stronger effect = lower value 0.93 | S. cerevisiae deletion strains, locus YOR080W, strain dia2, stronger effect = lower value 0.929 | S. cerevisiae deletion strains, locus YOR136W, strain idh2, stronger effect = lower value 0.939 | S. cerevisiae deletion strains, locus YOR316C, strain cot1, stronger effect = lower value 0.941 | S. cerevisiae deletion strains, locus YPL106C, strain sse1, stronger effect = lower value 0.933 | S. cerevisiae deletion strains, locus YPR119W, strain clb2, stronger effect = lower value 0.951 | S. cerevisiae deletion strains, locus YPR141C, strain kar3, stronger effect = lower value 0.967
active: S. cerevisiae deletion strains, locus YJL187C, strain SWE1 (second series), stronger effect = lower value 0.456 | S. cerevisiae deletion strains, locus YJL187C, strain SWE1, stronger effect = lower value 0.785 | S. cerevisiae deletion strains, locus YKL009W, strain mrt4, stronger effect = lower value 0.78 | S. cerevisiae deletion strains, locus YKL160W, strain elf1, stronger effect = lower value 0.823 | S. cerevisiae deletion strains, locus YKL190W, strain CNB1, stronger effect = lower value 0.902 | S. cerevisiae deletion strains, locus YKR001C, strain vps1, stronger effect = lower value 0.73 | S. cerevisiae deletion strains, locus YKR026C, strain gcn3, stronger effect = lower value 0.895 | S. cerevisiae deletion strains, locus YKR091W, strain srl3, stronger effect = lower value 0.904 | S. cerevisiae deletion strains, locus YLL001W, strain dnm1, stronger effect = lower value 0.769 | S. cerevisiae deletion strains, locus YLL026W, stronger effect = lower value 0.864 | S. cerevisiae deletion strains, locus YLL041C, strain sdh2, stronger effect = lower value 0.869 | S. cerevisiae deletion strains, locus YLR027C, strain aat2, stronger effect = lower value 0.685 | S. cerevisiae deletion strains, locus YLR039C, strain RIC1, stronger effect = lower value 0.137 | S. cerevisiae deletion strains, locus YLR058C, strain SHM2, stronger effect = lower value 0.442 | S. cerevisiae deletion strains, locus YLR221C, strain rsa3, stronger effect = lower value 0.601 | S. cerevisiae deletion strains, locus YLR258W, strain gsy2, stronger effect = lower value 0.818 | S. cerevisiae deletion strains, locus YLR262C, strain YPT6 (second series), stronger effect = lower value 0.391 | S. cerevisiae deletion strains, locus YLR262C, strain YPT6, stronger effect = lower value 0.463 | S. cerevisiae deletion strains, locus YLR268W, strain sec22, stronger effect = lower value 0.836 | S. cerevisiae deletion strains, locus YLR320W, strain mms22, stronger effect = lower value 0.767 | S. cerevisiae deletion strains, locus YLR342W, strain FKS1, stronger effect = lower value 0.903 | S. cerevisiae deletion strains, locus YLR357W, strain rsc2, stronger effect = lower value 0.785 | S. cerevisiae deletion strains, locus YLR370C, strain arc18, stronger effect = lower value 0.864 | S. cerevisiae deletion strains, locus YLR371W, strain rom2, stronger effect = lower value 0.801 | S. cerevisiae deletion strains, locus YLR418C, strain cdc73, stronger effect = lower value 0.64 | S. cerevisiae deletion strains, locus YML016C, strain PPZ1, stronger effect = lower value 0.633 | S. cerevisiae deletion strains, locus YML032C, strain rad52, stronger effect = lower value 0.453 | S. cerevisiae deletion strains, locus YML120C, strain ndi1, stronger effect = lower value 0.589 | S. cerevisiae deletion strains, locus YML124C, strain tub3, stronger effect = lower value 0.901 | S. cerevisiae deletion strains, locus YMR058W, strain fet3, stronger effect = lower value 0.21 | S. cerevisiae deletion strains, locus YMR129W, stronger effect = lower value 0.847 | S. cerevisiae deletion strains, locus YMR205C, strain PFK2, stronger effect = lower value 0.613 | S. cerevisiae deletion strains, locus YMR223W, strain ubp8, stronger effect = lower value 0.826 | S. cerevisiae deletion strains, locus YMR231W, strain pep5, stronger effect = lower value 0.083 | S. cerevisiae deletion strains, locus YMR307W, strain GAS1, stronger effect = lower value 0.523 | S. cerevisiae deletion strains, locus YNL071W, strain lat1, stronger effect = lower value 0.581 | S. cerevisiae deletion strains, locus YNL153C, strain GIM3, stronger effect = lower value 0.582 | S. cerevisiae deletion strains, locus YNL209W, strain ssb2, stronger effect = lower value 0.648 | S. cerevisiae deletion strains, locus YNL233W, strain BNI4, stronger effect = lower value 0.707 | S. cerevisiae deletion strains, locus YNL322C, strain KRE1 (second series), stronger effect = lower value 0.789 | S. cerevisiae deletion strains, locus YNR049C, strain mso1, stronger effect = lower value 0.892 | S. cerevisiae deletion strains, locus YNR052C, strain pop2, stronger effect = lower value 0.556 | S. cerevisiae deletion strains, locus YOL147C, strain pex11, stronger effect = lower value 0.531 | S. cerevisiae deletion strains, locus YOR001W, strain rrp6, stronger effect = lower value 0.733 | S. cerevisiae deletion strains, locus YOR069W, strain VPS5, stronger effect = lower value 0.719 | S. cerevisiae deletion strains, locus YOR070C, strain gyp1, stronger effect = lower value 0.921 | S. cerevisiae deletion strains, locus YOR083W, strain WHI5, stronger effect = lower value 0.745 | S. cerevisiae deletion strains, locus YOR106W, strain vam3, stronger effect = lower value 0.0896 | S. cerevisiae deletion strains, locus YOR144C, strain elg1, stronger effect = lower value 0.724 | S. cerevisiae deletion strains, locus YOR184W, strain ser1, stronger effect = lower value 0.703 | S. cerevisiae deletion strains, locus YOR265W, strain rbl2, stronger effect = lower value 0.849 | S. cerevisiae deletion strains, locus YOR270C, strain vph1, stronger effect = lower value 0.607 | S. cerevisiae deletion strains, locus YOR290C, strain snf2, stronger effect = lower value 0.676 | S. cerevisiae deletion strains, locus YPL051W, strain arl3, stronger effect = lower value 0.568 | S. cerevisiae deletion strains, locus YPL078C, strain atp4, stronger effect = lower value 0.795 | S. cerevisiae deletion strains, locus YPL240C, strain hsp82, stronger effect = lower value 0.78 | S. cerevisiae deletion strains, locus YPL241C, strain CIN2, stronger effect = lower value 0.928 | S. cerevisiae deletion strains, locus YPR163C, strain tif3, stronger effect = lower value 0.755 | S. cerevisiae deletion strains, locus YPR167C, strain met16, stronger effect = lower value 0.852 | S. cerevisiae deletion strains, strain wtn01, stronger effect = lower value 0.843 | S. cerevisiae strains, strain wild type, stronger effect = lower value 0.545
